Shown are actives, neighbours in structure and some others; about 6.2% of the full set was active somewhere.
KB-3-1 tox – qHTS assay for MDR1-selective chemotherapeutics: Primary screen using the parental adenocarcinoma cell KB-3-1. KB-3-1 viability, CellTiter-Glo ATP luminescence, 72 h. Potency, µM (top dose mostly 46.1 µM), actives largely listed as cytotoxic. 1.4% of 400,000 active; also: % is scaled to controls: 0 for no effect and ±100 for the full control effect; nearly all actives have a fitted effect of over 60% in size
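Here the drug-naive KB-3-1 line serves as comparator for MDR sub-line selectivity; cells received compound titrations, 72 h at 37 °C, then CellTiter-Glo readout.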
ATXN2 expr inh – Primary qHTS for Inhibitors of ATXN expression | HEK-293 ATXN2-luciferase reporter, luminescence, 24 h | Potency, µM (highest dose often 57 µM), for the others: at the highest dose activity change, negative = inhibition, usual class: inhibitors | 0.72% of 360,000 active | AID 1745845, 2022; also: % is scaled to controls: 0 for no effect and ±100 for the full control effect; nearly all actives have a fitted effect of over 55% in size
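ATXN2-luciferase reporter cells (luciferase flanked by upstream and downstream ATXN2 gene portions) were treated 24 h at 37 °C with compounds at up to 57 uM. SteadyGlo luminescence gave expression; GF-AFC fluorescence gave viability.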
HT1080NT lethal – qHTS for induction of synthetic lethality in tumor cells producing 2HG: qHTS for the HT-1080-NT fibrosarcoma cell line; HT-1080-NT fibrosarcoma viability, CellTiter-Glo ATP luminescence, 48 h; Potency, µM (doses to about 46.1 µM), for the others: at the highest dose activity, negative = less viability, most hits filed as cytotoxic; 1.6% of 360,000 active; AID 686970, 2013;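 also: NT is the 2HG producing partner of a matched IDH1 knockdown line; 0% = DMSO-treated cells and -100% = media-only wells without cells; nearly all actives have a fitted effect of over 55% in size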
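750 cells/well, RPMI + 5% FBS; 2 h settle, compound pin-transfer, 48 h at 37 degrees C. CellTiter-Glo 10 min RT, luminescence. Normalized to DMSO and media-only wells.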
KB-V1 MDR tox – qHTS assay for MDR1-selective chemotherapeutics: Primary screen using the drug-selected MDR subline cells KB-V1; KB-V1 MDR cells viability, CellTiter-Glo, 72 h; Potency, µM (top dose mostly 46.1 µM), actives largely listed as cytotoxic; 3.4% of 400,000 active; AID 1347076, 2019; also: % is scaled to controls: 0 for no effect and ±100 for the full control effect; nearly all actives have a fitted effect of over 60% in size
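Luminescent ATP read-out (CellTiter-Glo, 10 min) measures survival of drug-selected KB-V1 MDR cells after 72 h, 37 degrees C compound exposure. Medium: phenol-red-free DMEM, 10% FBS. Values from fitted concentration-response curves.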
HT1080 IDH1KD tx – qHTS for induction of synthetic lethality in tumor cells producing 2HG: qHTS for the HT-1080-IDH1KD cell line | 2% of 360,000 active | AID 686971, 2013 | HT-1080 IDH1 knockdown viability, ATP luminescence, 48 h | Potency, µM (top dose mostly 46.1 µM), for the others: top-dose activity, negative = toxicity, hits mostly cytotoxic;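 also: 0% = DMSO wells and -100% = cell-free medium wells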
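Assay cells: HT-1080 with IDH1 knockdown, 750 per well, RPMI/5% FBS. Exposure: 48 h at 37 °C following 2 h pre-incubation. Read: CellTiter-Glo luminescence; fitted concentration-response, curve class assigned.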
S2 tox – Viability Counterscreen for Primary qHTS for Inhibitors of ATXN expression | S2 cells (HEK-293 line with an ATXN2-luciferase reporter) viability, CellTiter-Fluor protease fluorescence, 24 h | Potency, µM (series often up to 56.7 µM), hits mostly cytotoxic | 0.49% of 400,000 active; also: nearly all actives have a fitted effect of over 40% in size
The depositor's hits bear a star; i = inactive; ? = inconclusive; . = no result shown; ! = a repeat was not active; [ ] = another dose, or the depositor's remark. Calls follow the shape of the dose curve; as a rule, active = well fitted curve in the direction sought with a large enough effect; inconclusive = small, poorly fitted or top-dose-only effect, or another doubt; inactive = no such curve, though single readings can be large; an effect the other way counts as inactive or inconclusive. Potency is read from the fitted curve at half-maximal effect.

SMILES | KB-3-1 tox | ATXN2 expr inh | HT1080NT lethal | KB-V1 MDR tox | HT1080 IDH1KD tx | S2 tox
Cc1cc(C(=O)C(=O)Nc2nncs2)c(C)n1-c1ccc(Cl)cc1 | i | 1% | . | i | . | i
COc1ccc(-n2cc(-c3ccccc3)[n+]3c2CCCCC3)cc1 | ? | ? | ? | i | ? | i
CCC(C)c1ccc(S(=O)(=O)N2CCN(CC(O)CN3CCOCC3)CC2)cc1 (centres undefined) | i | 5% | 4% | 5.8µM* | 0% | i
CC(C)OCCCN1C(=O)c2[nH]nc(-c3ccccc3O)c2C1c1cccc(Cl)c1 (centres undefined) | ? | ? | ? | 16µM* | ? | ?
CCN1CCCC1CNC(=O)c1cnn(-c2ncc(C)c(-c3ccc(F)cc3)n2)c1C(C)C (centres undefined) | . | . | . | . | . | i
COc1ccc2c(c1)C(=O)N1[C@H]3c4cc(Cl)ccc4OC[C@@H]3[C@H](c3ccccc3)[C@]1(C)C(=O)N2 | ? | -17% | 6.5µM* | ? | 15µM* | i
Cc1cc(C)cc(NC2=CC(=O)CC(c3ccco3)C2)c1 (centres undefined) | i | -1% | -2% | 16µM* | -12% | ?
CCCCn1c(SCC(=O)Nc2nnc(CC)s2)nc2ccccc2c1=O | i | 9% | 3% | ? | 3% | i
COc1cc(CN(C(=O)c2ccccc2)c2ccccn2)cc(OC)c1OC | i | -5% | . | i | . | i
N=c1c2c(n(Cc3ccc(Cl)cc3)c3c1CCC3)CCC2 | i | ? | 5µM* | i | 7.1µM* | i
N#Cc1cnc2cc(-c3ccccc3)nn2c1N | ? | 39% | ? | 2.6µM* | ? | i
COc1ccc(C[C@H]2CN3C(=NC[C@@H]3C(C)C)N2CCNC(=O)CCC2CCCCC2)cc1 | i | -21% | -1% | i | -19% | ?
CN(C)N1C(=O)/C(=C/c2ccco2)SC1=Nc1ccccc1 | i | -19% | 0% | i | -4% | i
N=c1n(CCN2CCCCC2)c2ccccc2n1CC(O)COc1ccccc1 (centres undefined) | ? | ? | 15µM* | i | ? | 25µM*!
Cc1ccc2c(c1)N(C)/C(=C/c1cccc[n+]1CCO)S2 | 1.8µM* | 0% | ? | i | ? | i
COC(=O)c1c(NC(NC(=O)CC(C)C)C(Cl)(Cl)Cl)sc2c1CCC2 (centres undefined) | i | -15% | 1% | 18µM* | -14% | i
COc1ccc(NC(=O)C2CCCCN2S(=O)(=O)c2ccc(F)cc2)c(OC)c1 (centres undefined) | i | -21% | 14% | 5.8µM* | 7% | i
CCc1ccc(NC(=O)CSc2nnc(-c3ccccc3)n2C)cc1 | ? | . | . | i | . | .
Cc1oc(-c2cccc(Cl)c2)nc1CN1CCCC(C(=O)NC(C)c2ccc3c(c2)OCCO3)C1 (centres undefined) | ? | ? | ? | 26µM* | 16µM* | ?
O=C(Nc1ccc(F)cc1)Nc1nnc(-c2ccncc2)s1 | i | -9% | -24% | i | -2% | ?
C(=C\c1nnc2c3ccccc3ncn12)/c1ccccc1 | 12µM* | 1% | ? | 5.2µM* | 5.8µM* | i
CC(=O)Nc1ccc(OCc2cccc([N+](=O)[O-])c2)cc1 | i | 50% | 21% | i | -1% | i
COc1ccc(/C=C/C(=O)Nc2ccc(Cl)cc2Cl)cc1 | ? | 2% | . | i | . | ?
CCn1c(NC(=S)Nc2ccccc2)nc2ccccc21 | i | 20% | ? | i | -14% | i
